Records with an inconclusive call do not appear. A call without a number means that no potency is given here. Activity calls are given as the source filed them. Calls come from the whole dose curve; as a rule, active = well fitted curve in the direction sought with a large enough effect; inconclusive = small, poorly fitted or top-dose-only effect, or another doubt; inactive = no such curve, though single readings can be large; an effect the other way counts as inactive or inconclusive.
How the values were obtained:
[1] = P-glycoprotein substrates identified in KB-8-5-11 adenocarcinoma cell line, qHTS therapeutic library screen (AID 1346987); note: nearly all actives have a fitted effect of over 65% in size
Method in brief: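 Compounds are pinned in dose-response onto KB-8-5-11 cells (500 cells/well, colchicine-free medium) and left 72 h at 37 degree C. CellTiter-Glo luminescence then yields AC50 values.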

[2] = Primary qHTS for inhibitors of nuclear receptor binding SET domain protein 2 (NSD2) in an RCH-ACV wild type WT cells (2C) (AID 1645877); note: potency is the fitted concentration of half-maximal effect; nearly all actives have a fitted effect of over 70% in size
[3] = molecular target: Glutathione peroxidase 1 (Homo sapiens) (UniProt P07203); assay: Primary qHTS Assay for Inhibitors of Recombinant Selenoprotein Glutathione Peroxidase 1 (GPX1) (AID 1845191); note: nearly all actives have a fitted effect of over 65% in size
Method in brief: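 NADPH consumption tracked by fluorescence at 340/450 nm between t=0 and t=15 min, room temperature. Final mix: 10 nM GPX1, 100 nM glutathione reductase, 1 mM GSH, 0.5 mM NADPH, 0.5 mM cumene hydroperoxide, 0.01% BSA; 30 min compound–enzyme preincubation.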

[4] = Primary qHTS for inhibitors of nuclear receptor binding SET domain protein 2 (NSD2) in an isogenic RCH-ACV NSD2 p.E1099K mutant (9B) (AID 1645876); note: potency is the fitted concentration of half-maximal effect; nearly all actives have a fitted effect of over 70% in size

Sequence of Glutathione peroxidase 1 (Homo sapiens) (P07203 whole entry, looked up): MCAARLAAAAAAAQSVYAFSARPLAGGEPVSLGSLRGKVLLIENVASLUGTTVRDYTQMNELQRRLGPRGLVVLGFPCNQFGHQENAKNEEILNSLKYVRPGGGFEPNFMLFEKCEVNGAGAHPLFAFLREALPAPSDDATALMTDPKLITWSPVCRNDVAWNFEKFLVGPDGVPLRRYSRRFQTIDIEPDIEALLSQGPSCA

Row | SMILES | Potency [1] | Potency [2] | Potency [3] | Potency [4]
1 | Cn1c(CNc2cccc(C(=O)NCc3ccccc3C(F)(F)F)c2)nnc1-c1ccncc1 | inactive | 10.3 µM (active) | inactive | 
2 | O=Nc1c2[nH]c3ccccc3nc-2c2ccccc12 | inactive |  | inactive | 13 µM (active)

Source: PubChem BioAssay (NCATS)
